Reference: the supplement of paper PMC12067093, “Discovery and optimisation of a covalent ligand for TRIM25 and its application to targeted protein ubiquitination” (Chemical Science, 2025)
The full data set covers some 21,000 targets. This sample favours those with the largest changes.

compound: CC1Cc2ccccc2N1C(=O)C1CCCN(C1)C(=O)CCl (mixture of isomers) [TRIM25 ligand 11 (diastereomer mixture)]; experiment: probe-labelled cysteine peptide fold change vs DMSO (competition) (log2 fold change); higher = less target engagement (more negative = stronger competition); conditions: 10 µM; THP-1; incubation time: 4 h
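Further: competitive chemoproteomic profiling in live THP-1 cells with an iodoacetamide desthiobiotin (IA-DTB) probe, comparing probe-labelled peptide intensities in compound-treated cells against DMSO-treated controls.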

UniProt P22314, sequence (P22314 whole entry, looked up): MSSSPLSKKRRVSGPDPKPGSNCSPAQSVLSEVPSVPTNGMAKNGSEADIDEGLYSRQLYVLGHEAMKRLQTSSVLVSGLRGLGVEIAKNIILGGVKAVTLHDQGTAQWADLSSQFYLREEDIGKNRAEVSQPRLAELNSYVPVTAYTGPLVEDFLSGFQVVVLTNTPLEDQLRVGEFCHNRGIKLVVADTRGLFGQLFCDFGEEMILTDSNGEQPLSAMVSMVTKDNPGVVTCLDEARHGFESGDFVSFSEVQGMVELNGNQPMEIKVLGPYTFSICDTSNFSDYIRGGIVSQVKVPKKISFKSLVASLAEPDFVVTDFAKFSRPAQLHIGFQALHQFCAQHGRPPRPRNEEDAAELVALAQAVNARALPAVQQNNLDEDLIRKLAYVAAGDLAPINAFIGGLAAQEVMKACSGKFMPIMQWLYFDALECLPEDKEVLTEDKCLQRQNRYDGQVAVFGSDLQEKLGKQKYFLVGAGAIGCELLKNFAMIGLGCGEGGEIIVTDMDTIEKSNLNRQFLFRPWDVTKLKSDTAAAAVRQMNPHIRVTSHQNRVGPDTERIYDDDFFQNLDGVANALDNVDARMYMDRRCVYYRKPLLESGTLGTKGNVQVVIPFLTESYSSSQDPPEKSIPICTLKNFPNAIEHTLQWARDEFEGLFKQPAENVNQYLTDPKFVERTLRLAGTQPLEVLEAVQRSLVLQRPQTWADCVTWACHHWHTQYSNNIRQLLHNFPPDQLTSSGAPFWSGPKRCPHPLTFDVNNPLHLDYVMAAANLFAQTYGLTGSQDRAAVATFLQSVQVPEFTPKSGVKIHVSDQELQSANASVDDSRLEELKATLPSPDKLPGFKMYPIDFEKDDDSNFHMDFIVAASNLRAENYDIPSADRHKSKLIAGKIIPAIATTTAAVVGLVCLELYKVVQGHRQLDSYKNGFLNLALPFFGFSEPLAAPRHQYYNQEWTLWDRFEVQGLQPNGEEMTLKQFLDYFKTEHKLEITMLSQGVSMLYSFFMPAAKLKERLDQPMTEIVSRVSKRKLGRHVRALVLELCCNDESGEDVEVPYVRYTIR
UniProt Q9Y4E6, sequence (Q9Y4E6 whole entry, looked up): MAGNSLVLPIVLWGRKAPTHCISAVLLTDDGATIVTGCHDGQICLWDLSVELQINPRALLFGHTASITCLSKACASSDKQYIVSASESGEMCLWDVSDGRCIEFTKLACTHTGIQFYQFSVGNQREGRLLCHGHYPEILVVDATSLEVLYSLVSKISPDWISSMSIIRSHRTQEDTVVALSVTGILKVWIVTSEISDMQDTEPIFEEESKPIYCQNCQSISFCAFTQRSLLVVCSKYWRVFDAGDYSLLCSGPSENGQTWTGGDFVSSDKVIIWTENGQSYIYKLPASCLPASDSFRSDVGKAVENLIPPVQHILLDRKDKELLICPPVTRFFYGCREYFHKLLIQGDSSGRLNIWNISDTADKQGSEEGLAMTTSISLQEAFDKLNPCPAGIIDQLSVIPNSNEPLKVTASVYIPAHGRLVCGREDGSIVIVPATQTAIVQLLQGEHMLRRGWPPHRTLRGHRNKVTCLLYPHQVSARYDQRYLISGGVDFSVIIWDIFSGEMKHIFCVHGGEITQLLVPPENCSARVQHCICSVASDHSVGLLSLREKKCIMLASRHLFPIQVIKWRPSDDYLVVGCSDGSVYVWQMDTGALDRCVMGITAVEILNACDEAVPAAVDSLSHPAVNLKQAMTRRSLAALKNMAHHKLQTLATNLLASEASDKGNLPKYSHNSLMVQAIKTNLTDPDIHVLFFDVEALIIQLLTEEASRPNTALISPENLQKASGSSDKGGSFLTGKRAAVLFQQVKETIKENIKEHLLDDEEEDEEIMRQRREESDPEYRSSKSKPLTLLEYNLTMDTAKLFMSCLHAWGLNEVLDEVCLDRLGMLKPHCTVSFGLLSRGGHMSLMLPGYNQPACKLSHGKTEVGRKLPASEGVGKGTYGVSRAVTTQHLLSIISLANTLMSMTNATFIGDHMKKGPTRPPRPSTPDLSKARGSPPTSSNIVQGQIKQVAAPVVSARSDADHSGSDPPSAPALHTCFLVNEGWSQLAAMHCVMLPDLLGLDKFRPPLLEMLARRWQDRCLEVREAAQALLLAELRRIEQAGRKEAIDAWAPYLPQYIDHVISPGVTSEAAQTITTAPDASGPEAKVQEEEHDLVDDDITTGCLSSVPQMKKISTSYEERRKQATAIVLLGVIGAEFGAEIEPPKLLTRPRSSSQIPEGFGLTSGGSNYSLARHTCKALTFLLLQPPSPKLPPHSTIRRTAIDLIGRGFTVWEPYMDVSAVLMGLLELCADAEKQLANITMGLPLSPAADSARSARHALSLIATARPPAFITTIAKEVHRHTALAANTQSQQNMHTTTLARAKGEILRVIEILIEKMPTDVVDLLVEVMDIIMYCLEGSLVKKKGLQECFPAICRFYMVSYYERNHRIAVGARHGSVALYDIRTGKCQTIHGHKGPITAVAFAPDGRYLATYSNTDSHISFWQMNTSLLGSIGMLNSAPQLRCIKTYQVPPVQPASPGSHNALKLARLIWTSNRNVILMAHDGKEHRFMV
UniProt Q8IWV8, sequence (Q8IWV8 whole entry, looked up): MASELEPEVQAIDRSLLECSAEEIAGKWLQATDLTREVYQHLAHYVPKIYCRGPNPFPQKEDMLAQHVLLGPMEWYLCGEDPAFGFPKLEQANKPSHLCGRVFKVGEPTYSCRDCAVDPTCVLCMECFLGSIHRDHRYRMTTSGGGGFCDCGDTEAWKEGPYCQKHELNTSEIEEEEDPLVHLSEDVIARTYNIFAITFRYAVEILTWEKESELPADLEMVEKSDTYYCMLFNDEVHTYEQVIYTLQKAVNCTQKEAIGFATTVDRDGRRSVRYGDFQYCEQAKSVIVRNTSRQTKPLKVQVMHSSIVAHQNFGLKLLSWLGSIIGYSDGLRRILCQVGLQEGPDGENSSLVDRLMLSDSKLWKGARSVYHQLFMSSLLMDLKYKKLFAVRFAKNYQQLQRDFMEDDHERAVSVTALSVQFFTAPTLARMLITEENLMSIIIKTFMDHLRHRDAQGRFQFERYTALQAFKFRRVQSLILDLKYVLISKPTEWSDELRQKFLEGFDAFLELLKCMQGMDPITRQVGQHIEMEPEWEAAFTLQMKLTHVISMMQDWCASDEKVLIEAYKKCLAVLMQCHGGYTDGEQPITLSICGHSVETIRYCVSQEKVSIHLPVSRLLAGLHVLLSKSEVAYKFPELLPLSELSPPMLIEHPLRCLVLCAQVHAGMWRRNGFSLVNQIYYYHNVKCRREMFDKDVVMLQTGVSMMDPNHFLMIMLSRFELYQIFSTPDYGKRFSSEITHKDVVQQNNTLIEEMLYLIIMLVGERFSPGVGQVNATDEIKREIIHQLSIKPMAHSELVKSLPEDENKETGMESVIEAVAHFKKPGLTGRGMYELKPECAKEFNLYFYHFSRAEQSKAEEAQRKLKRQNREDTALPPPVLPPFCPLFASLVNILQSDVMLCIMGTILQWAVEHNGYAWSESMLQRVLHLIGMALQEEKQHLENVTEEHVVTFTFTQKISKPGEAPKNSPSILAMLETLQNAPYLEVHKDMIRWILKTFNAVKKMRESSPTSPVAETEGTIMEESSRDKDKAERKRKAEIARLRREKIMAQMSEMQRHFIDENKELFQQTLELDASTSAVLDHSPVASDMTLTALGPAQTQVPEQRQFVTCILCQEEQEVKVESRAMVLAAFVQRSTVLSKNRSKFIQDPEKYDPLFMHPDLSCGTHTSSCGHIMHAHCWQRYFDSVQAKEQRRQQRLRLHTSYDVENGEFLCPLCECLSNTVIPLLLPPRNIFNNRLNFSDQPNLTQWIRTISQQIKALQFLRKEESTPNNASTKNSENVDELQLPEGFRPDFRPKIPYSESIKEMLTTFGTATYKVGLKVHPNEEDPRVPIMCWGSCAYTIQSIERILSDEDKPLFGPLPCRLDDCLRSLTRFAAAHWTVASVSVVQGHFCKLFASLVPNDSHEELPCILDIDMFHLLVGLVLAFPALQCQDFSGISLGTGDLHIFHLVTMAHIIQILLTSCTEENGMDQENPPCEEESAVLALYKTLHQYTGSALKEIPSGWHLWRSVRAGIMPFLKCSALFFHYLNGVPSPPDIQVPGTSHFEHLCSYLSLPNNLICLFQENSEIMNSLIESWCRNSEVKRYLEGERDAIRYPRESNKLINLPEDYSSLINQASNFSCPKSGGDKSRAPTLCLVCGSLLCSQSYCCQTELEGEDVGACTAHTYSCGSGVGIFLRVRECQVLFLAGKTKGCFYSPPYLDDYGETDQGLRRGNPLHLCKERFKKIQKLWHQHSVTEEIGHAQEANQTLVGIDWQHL
UniProt Q16851, sequence (Q16851 whole entry, looked up): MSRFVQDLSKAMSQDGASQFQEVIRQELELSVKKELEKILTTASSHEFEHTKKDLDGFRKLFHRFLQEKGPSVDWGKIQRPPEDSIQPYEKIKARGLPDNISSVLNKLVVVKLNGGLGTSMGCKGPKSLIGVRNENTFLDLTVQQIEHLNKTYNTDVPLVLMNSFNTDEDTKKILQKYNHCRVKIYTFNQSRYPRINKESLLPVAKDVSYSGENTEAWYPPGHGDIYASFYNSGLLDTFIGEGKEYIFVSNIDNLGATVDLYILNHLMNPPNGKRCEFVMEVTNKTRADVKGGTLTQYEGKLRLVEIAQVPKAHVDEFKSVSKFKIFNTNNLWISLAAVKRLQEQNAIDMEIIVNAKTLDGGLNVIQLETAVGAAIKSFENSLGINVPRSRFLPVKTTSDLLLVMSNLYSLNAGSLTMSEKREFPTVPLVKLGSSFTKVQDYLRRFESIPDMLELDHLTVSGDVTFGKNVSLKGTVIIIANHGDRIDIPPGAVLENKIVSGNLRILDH
UniProt P51965, sequence (P51965 whole entry, looked up): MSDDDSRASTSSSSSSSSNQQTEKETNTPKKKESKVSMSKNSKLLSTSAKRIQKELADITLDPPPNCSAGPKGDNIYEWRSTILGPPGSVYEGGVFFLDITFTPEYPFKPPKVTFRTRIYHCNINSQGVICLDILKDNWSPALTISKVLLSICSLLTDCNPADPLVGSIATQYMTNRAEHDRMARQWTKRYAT

Target	probe-labelled cysteine peptide fold change
UBA1_P22314_234_DNPGVVTCLDEAR (UniProt P22314)	0.0251
WDR12_Q9GZL7_185_ALHCCR (UniProt Q9GZL7)	0.0665
UGP2_Q16851_123_LNGGLGTSMGCK (UniProt Q16851)	-0.0886
TRMT1_Q9NXH9_376_FSAACGPPVTPECEHCGQR (UniProt Q9NXH9)	0.157
UAP1L1_Q3KQV9_271+278_LADPVFIGFCVLQGADCGAK (UniProt Q3KQV9)	0.0951
WDFY4_Q6ZS81_835_QWPDLEERMDEGDAAIMHPGVVCIMVR (UniProt Q6ZS81)	-0.279
XPC_Q01831_514_MCSDGEK (UniProt Q01831)	-0.0167
WDFY1_Q8IWB7_189_LEQNTCSVITTLK (UniProt Q8IWB7)	0.462
WDR44_Q5JSH3_642_ECLCCFQHIDFVTAIAFHPR (UniProt Q5JSH3)	0.143
WDR91_A4D1P6_246_LGDSELAMVCSQR (UniProt A4D1P6)	-0.0616
TTC21B_Q7Z4L5_72_QDVSLCSLLALIYAHK (UniProt Q7Z4L5)	0.155
UBR4_Q5T4S7_4146_QAACTIVEALATIPSR (UniProt Q5T4S7)	0.0371
WDR7_Q9Y4E6_326_ELLICPPVTR (UniProt Q9Y4E6)	0.0845
VRK3_Q8IV63_128_TSCSPQK (UniProt Q8IV63)	0.0233
UFC1_Q9Y3C8_116_ICLTDHFKPLWAR (UniProt Q9Y3C8)	-0.522
TRMT1_Q9NXH9_351_QALVFQCVGCGAFHLQR (UniProt Q9NXH9)	0.147
TYW1B_Q6NUM6_581_ELVDLIPEYEIACEHEHSNCLLIAHR (UniProt Q6NUM6)	0.268
UBR7_Q8N806_374_VQQVELICEYNDLK (UniProt Q8N806)	-0.0738
TTC27_Q6P3X3_374_NNPVHTLTEVELLAFTSCLLSQPK (UniProt Q6P3X3)	0.253
UBE2E1_P51965_131_IYHCNINSQGVICLDILK (UniProt P51965)	0.0832

Target	probe-labelled cysteine peptide fold change
URB1_O60287_315_ELVHNFLMDLCCSLK (UniProt O60287)	-0.0229
TXNRD1_Q16881_625_QLDSTIGIHPVCAEVFTTLSVTK (UniProt Q16881)	0.301
UBR2_Q8IWV8_1360_ILSDEDKPLFGPLPCR (UniProt Q8IWV8)	-0.139
USP19_O94966_1017_LEDKGDTPLELGDDCSLALVWR (UniProt O94966)	-0.14
WDR11_Q9BZH6_411_NSSSGVSPLYSPVSFCGIPVGVLQNK (UniProt Q9BZH6)	-0.0944
WAPL_Q7Z5K2_891_ALQHCEELIQQYNR (UniProt Q7Z5K2)	0.739
TTC30B_Q8N4P2_619_DSVIQECVQFLEHCELHGR (UniProt Q8N4P2)	0.056
VPS13B_Q7Z7G8_3937_VACDVEVDGVR (UniProt Q7Z7G8)	0.0676
UNK_Q9C0B0_299+308_CNDMQQSGSCPR (UniProt Q9C0B0)	0.0296
VCPIP1_Q96JH7_219_SQECLIPVHVDGDGHCLVHAVSR (UniProt Q96JH7)	-0.566
TXNIP_Q9H3M7_49_ILACGVAK (UniProt Q9H3M7)	0.365
UBAP1_Q9NZ09_243_ATLDFKPLHKPNGFITLPQLGNCEK (UniProt Q9NZ09)	-0.241
TTF2_Q9UNY4_50_ATDIPVSHCLLHEDFVVELQGLLLPQDK (UniProt Q9UNY4)	0.0771
USP34_Q70CQ2_2033_CQVADMK (UniProt Q70CQ2)	0.0209
USP4_Q13107_7_AEGGGCR (UniProt Q13107)	0.644
UBR5_O95071_1382+1386_LDCFTHCLIVK (UniProt O95071)	0.374
TUBG1_P23258_316_QTNHCYIAILNIIQGEVDPTQVHK<|>TUBG2_Q9NRH3_316_QTNHCYIAILNIIQGEVDPTQVHK (UniProt Q9NRH3+P23258)	0.00794
VPS37A_Q8NEZ2_375_TICHCR (UniProt Q8NEZ2)	0.905
TSPYL1_Q9H0U9_375_NQDLICSFFTWFSDHSLPESDK (UniProt Q9H0U9)	0.789
URB2_Q14146_1380_LHNVLFSILQCHPK (UniProt Q14146)	0.199
